PLAP activator: human PLAP activation | purified PLAP enzyme, luminescent substrate read-out; hits give high values | activation fold at 20 µM | 96,000 compounds, 1.2% hits; in the data active = activation fold above about 2
M1 antagonist: M1 muscarinic receptor (rat) antagonism | CHO-M1 cells, Fluo-4 calcium, ACh EC80 antagonist mode; hits give low values | B-score at 10 µM | 64,000 compounds, 3.4% hits | AID 628;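 active = calcium fluorescence response, raw or row-and-column corrected B-score, differing from the plate sample mean either way at a set confidence level, mostly lower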
Target sequence (P08482 whole entry, looked up): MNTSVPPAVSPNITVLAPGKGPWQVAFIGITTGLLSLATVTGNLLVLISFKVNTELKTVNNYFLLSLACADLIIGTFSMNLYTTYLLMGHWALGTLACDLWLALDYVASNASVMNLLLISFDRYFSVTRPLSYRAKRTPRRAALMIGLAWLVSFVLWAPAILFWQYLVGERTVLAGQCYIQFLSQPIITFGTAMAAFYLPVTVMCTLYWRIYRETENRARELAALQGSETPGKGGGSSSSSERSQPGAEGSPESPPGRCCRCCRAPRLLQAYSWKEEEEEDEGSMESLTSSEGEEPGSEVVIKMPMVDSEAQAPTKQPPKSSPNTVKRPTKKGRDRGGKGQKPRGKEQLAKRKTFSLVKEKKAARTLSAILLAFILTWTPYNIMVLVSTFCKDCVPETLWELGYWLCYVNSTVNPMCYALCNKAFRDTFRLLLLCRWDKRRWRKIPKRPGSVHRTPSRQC
M1 ag: M1 muscarinic receptor agonism; CHO-M1 cells, Fluo-4 calcium fluorescence, agonist mode; hits give high values; B-score at 10 µM; 64,000 compounds, 3% hits; AID 626;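 active = fluorescence rise, raw or as B-score row- and column-corrected plate score, outside the 99.7% band of its plate's samples, either direction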
Cav32 inh: inhibitors of human Cav3.2 T-type calcium channel; B-score at 10 µM; O95180; 100,000 compounds, 4% hits; AID 449739; Cav3.2-expressing cells, Fluo-4 calcium fluorescence FDSS; hits give low values;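 active = single-dose well whose peak fluorescence ratio is a statistical outlier from its plate by either plate-standardised score or position-corrected B-score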
* hit, by the source's call; x = no result given. An excerpt weighted towards active compounds, which were near 7.6% of everything screened.

SMILES	PLAP activator	M1 antagonist	M1 ag	Cav32 inh
COc1cccc(OCc2nnc(SCC(=O)NCc3ccco3)n2CCc2ccccc2)c1	1.4	-0.35	0.21	-7.6*
CCOC(=O)N1CCN(C(=O)CSCc2nc(-c3ccccc3C)oc2C)CC1	1.3	-0.37	-1.9	0.46
CCc1nnc(NC(=O)CN2CCN(c3nc(-c4ccccc4)cs3)CC2)s1	2.1*	0.35	0.097	-4.1
Cc1onc(-c2c(Cl)cccc2Cl)c1C(=O)NCCc1ccc(S(N)(=O)=O)cc1	1.6	x	x	0.0096
O=C(CSc1ncn[nH]1)c1ccco1	x	-0.31	0.046	-0.078
O=C(c1ncn[nH]1)N1CCN(c2nc(-c3ccccc3)cs2)CC1	2.6*	-1.1	1.1	0.16
COc1ccc2[nH]c(=O)c(CN(Cc3ccc4c(c3)OCO4)C(C)=O)cc2c1	0.8	-1.5	-0.44	-0.3
CC(=O)OCn1nnc2ccccc2c1=O	x	0.42	0.52	0.24
COC(=O)CSc1nnc2n(C3CCCCC3)c(=O)c3c4c(sc3n12)CCCC4	1.2	0.047	0.65	-3.9*
COc1ccc(-c2cc(C(=O)Nc3c(C)nn(Cc4ccc(Cl)cc4)c3C)no2)cc1	0.8	0.068	0.062	-4.6*
CC(C)Cn1c(N)c(C(=O)NCC2CCCO2)c2nc3ccccc3nc21 (centres undefined)	2*	0.18	0.32	x
CC1CCN(C(=O)COC(=O)[C@H](C)NS(=O)(=O)/C=C/c2ccccc2)CC1	1.4	x	x	-5.9*
CCOC(=O)c1c(NC(=O)CSc2nnnn2C)sc(CC)c1C	1.6	0.79	0.56	-1.9
COc1ccc(-c2nc(CSCC(=O)NC3CCCc4ccccc43)c(C)o2)cc1 (centres undefined)	1.5	x	x	-8.2*
COc1ccc(CCNC(=O)COC(=O)c2ccc(Br)o2)cc1	0.8	x	x	-3.8*
Cc1nc(NCCc2ccccc2)c2oc3ccccc3c2n1	1.8	x	x	-1.9
CCN(CCCNC(=O)CCc1nc(-c2ccc(OC)cc2)no1)c1cccc(C)c1	1.5	0	0.38	-8.8*
Cc1nn(C)c(Oc2ccccc2)c1CCNS(=O)(=O)c1ccc(Cl)cc1	1.5	x	x	-6.9*
O=C(/C=C/c1ccccc1)NCCSCc1ccccc1Cl	0.8	x	x	-5.7*
COc1ccc(C2N=C(N)N=C(N)N2c2ccccc2OC)cc1OC (centres undefined)	1	x	x	0.1
Cn1cc(/C=N/n2cnc3scc(-c4ccccc4)c3c2=O)c2ccccc21	1.1	-0.74	0.64	-4*
O=C(O)c1ccc(CSc2nnc(SCc3ccccc3)s2)cc1	1.2	x	x	-6.6*
Cc1ccc(-c2c3c(=O)n(C)c(=O)n(C)c3c3c(C)cc(C)nn23)cc1	x	-13*	9.5*	x
Cc1ccc2nc(C(O)C(O)c3nc4ccc(C)cc4[nH]3)[nH]c2c1 (centres undefined)	2.1*	0.49	-2.5	-0.53
CC(C(=O)N1c2ccccc2Sc2ccccc21)n1nnc(-c2cccs2)n1 (centres undefined)	1.2	-0.48	0.43	-7*
SMILES	PLAP activator	M1 antagonist	M1 ag	Cav32 inh
Cc1nc2nc(-c3ccccc3)[nH]n2c(=O)c1Cc1ccccc1	0.7	-0.26	1.1	0.3
COC(=O)C(NC(=O)c1ccc(F)cc1)(Nc1ncc(S(=O)(=O)c2ccc([N+](=O)[O-])cc2)s1)C(F)(F)F (centres undefined)	1.3	x	x	-8.2*
Cc1cc(C)c2c(N)c(S(=O)c3ccc(C(C)(C)C)cc3)sc2n1 (centres undefined)	1.5	x	x	-2.2
CC(C)(C)c1nc(N2CCN(C(=O)c3ccco3)CC2)c2nnn(Cc3ccccc3)c2n1	1	x	x	-7.2*
COc1ccc(-c2nc(C(N)=O)c3[nH]c(=O)n(-c4ccccc4OC)c3n2)c(OC)c1	2.4*	1.1	-0.87	x
O=C(NCC1(c2ccccc2)CCCC1)C1(c2ccccc2)CCCC1	x	x	x	-6.6*
Cc1ccc(-c2noc(CCC(=O)Nc3ccc4c(c3)OCO4)n2)cc1	0.9	0.85	-0.8	0.035
O=C(CCCN1C(=O)c2cccnc2C1=O)N1CC(=O)N(CCc2ccccc2)C(=O)C1	1	1	4.2	-0.41
Cc1cccc(-n2c(SCc3cc(=O)n4c(C)cccc4n3)nc3[nH]ncc3c2=O)c1	2.8*	x	x	x
CCN(Cc1ccccc1)S(=O)(=O)c1ccc(S(=O)(=O)N(Cc2cccc(OC)c2)CC2CCCO2)cc1 (centres undefined)	1.6	x	x	-6.7*
CCOc1ccc(N2C(=O)CS/C2=N/NC(=O)COc2ccc3ccccc3c2)cc1	1.4	x	x	-3.5*
O=C(COC(=O)CCC(=O)c1cccs1)Nc1cc(S(=O)(=O)N2CCOCC2)ccc1Cl	1.5	x	x	0.59
CC(C)(C)C(=O)CC1(O)C(=O)N(Cc2ccccc2)c2ccccc21 (centres undefined)	1.1	x	x	0.16
O=C(Oc1c(Cl)cc(Cl)c2cccnc12)c1ccco1	2.1*	x	x	-1.8
CC1CCN(C(=O)C2CCN(C(=O)c3cc4sccc4n3Cc3ccc(F)cc3)CC2)CC1	1.4	-1.1	1.2	-4.1*
Cc1onc(-c2ccccc2)c1C(=O)Nc1cc(C(F)(F)F)ccc1N1CCOCC1	1.6	0.45	0.16	-5.9*
Cc1nnc(SCC(=O)c2cc(C)n(-c3c(C)n(C)n(-c4ccccc4)c3=O)c2C)s1	1.6	-1.5	0.93	1.1
COc1ccccc1OCCN1C(=O)S/C(=C\c2ccco2)C1=O	1	x	x	-6.5*
COc1c(C)cccc1C(=O)Nc1ccc(N2CCN(S(C)(=O)=O)CC2)cc1	0.9	0.04	0.16	x
O=C(Nc1ccccc1)OCN1C(=O)c2ccccc2C1=O	1.2	x	x	-0.57
C#C[C@]1(O)CCC2C3CCC4=Cc5oncc5CC4(C)C3CCC21C (some centres undefined)	x	x	x	-4.8*
CC(C)c1ccccc1OCCCCCNCCO	1.5	-0.9	0.034	-0.62
COc1ccc(Nc2oc(-c3cccs3)nc2C#N)cc1	1	0.38	-0.43	-4.4*
COc1ccc2[nH]c3c(c2c1)CCNC3=O	x	x	x	0.84
CCOc1cc(CN2CCN(c3cccc(C(F)(F)F)c3)CC2)ccc1OC	1.7	x	x	-4.4*
SMILES	PLAP activator	M1 antagonist	M1 ag	Cav32 inh
Cc1ccc(C(=O)N2CCN3C(=O)c4ccccc4C23c2ccc(Cl)cc2)cc1 (centres undefined)	1.6	x	x	-5*
COc1ccc(NC(=O)Nc2cccc(C)n2)cc1	1	0.048	-0.16	-4.2*
N#Cc1nc(-c2cccs2)oc1NCc1ccc2c(c1)OCO2	0.8	-0.44	-0.71	-5.6*
CC(Cc1ccccc1)NC(=O)CSc1nc2nc3c(cc2c(=O)n1-c1ccccc1)COC(C)(C)C3 (centres undefined)	1.5	x	x	0.27
O=C(Nc1nc2ccccc2s1)C1CCCN1S(=O)(=O)c1ccc(Cl)cc1 (centres undefined)	1.1	-0.79	0.91	-5.3*
CCCCC(c1nnnn1CC1CCCO1)N1CCN(Cc2ccccc2)CC1 (centres undefined)	x	x	x	0.92
COc1ccccc1NC(=O)CSc1nc2ccccc2cc1Cc1ccccc1	0.8	x	x	-2.6
O=S(=O)(Nc1nc2ccccc2nc1NCc1ccco1)c1ccc(Cl)cc1	1.1	-0.97	-0.37	-4.8*
